Reference: PubChem BioAssay
The source made the active and inactive calls. Unless noted, the rule behind the calls is not given here.

Experiments:
[1] = A549 cell viability effects, profiling panel, calcein-AM fluorescence, 48 h, basal (AID 1162); settings: higher = more signal; note: test concentration not given here
[2] = adipocyte viability effects, profiling panel, cell-based, 3T3-L1 adipocytes, calcein-AM fluorescence, 48 h, basal (AID 1163); settings: 3T3-L1 adipocytes viability, higher = more signal; note: test concentration not given here
[3] = HepG2 cell viability effects, profiling panel, calcein-AM fluorescence, 48 h, basal (AID 1164); settings: higher = more signal; note: test concentration not given here
[4] = MM1S cell viability effects, profiling panel, calcein-AM fluorescence, 48 h, basal (AID 1165); settings: higher = more signal;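 note: viability of MM1S multiple myeloma cells under basal unstimulated conditions; test concentration not given here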
[5] = basal RPMI8226 viability, no added stimulus, profiling panel, cell-based, calcein-AM fluorescence, 48 h, PK04 Diversity Set (AID 1166); settings: RPMI8226 myeloma viability, higher = more signal;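 note: cells grown under basal conditions without added stimulus; test concentration not given here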
[6] = basal HepG2 mitochondrial membrane potential changes, profiling panel, cell-based, JC-1 fluorescence, 24 h, 100 nL compound (AID 1167); settings: higher = more signal; note: test concentration not given here
[7] = basal 3T3-L1 adipocyte mitochondrial potential changes, profiling panel, cell-based, JC-1 fluorescence, 3T3-L1 adipocytes, 24 h, 100 nL compound (AID 1168); settings: JC-1 mitochondrial fluorescence, higher = more signal, called active from +8 up or from −8 down; note: test concentration not given here
[8] = basal RPMI8226 mitochondrial membrane potential changes, profiling panel, cell-based, JC-1 fluorescence, 24 h, 100 nL compound (AID 1169); settings: RPMI8226 myeloma, JC-1 mitochondrial potential fluorescence, higher = more signal; note: test concentration not given here
[9] = basal MM1S mitochondrial membrane potential changes, profiling panel, cell-based, JC-1 fluorescence, 24 h, 100 nL compound (AID 1170); settings: higher = more signal; note: test concentration not given here
[10] = A549 lung cancer cell viability effects, profiling panel, resazurin fluorescence, 24 h, PK04 Diversity Set (AID 1171); settings: higher = more signal, called active from +8 up or from −8 down; note: test concentration not given here
[11] = HepG2 liver cancer cell viability effects, profiling panel, resazurin fluorescence, 24 h, PK04 Diversity Set (AID 1172); settings: higher = more signal; note: test concentration not given here
[12] = basal S. cerevisiae growth modulation, no modifier, primary screen, OD600, strain BY4716, 24 h, basal condition (AID 1173); settings: OD600, 24 h, higher = more signal, called active from +8 up or from −8 down
[13] = MM1S myeloma cell viability, profiling panel, resazurin fluorescence, basal, 24 h, PK04 Diversity Set (AID 1174); settings: higher = more signal, called active from +8 up or from −8 down;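 note: MM1S multiple myeloma cell line; test concentration not given here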
[14] = target: Dihydroorotate dehydrogenase (quinone), mitochondrial (Plasmodium falciparum (isolate 3D7)) (UniProt Q08210); assay: PfDHODH enzyme inhibitors, primary screen, biochemical, C-terminal His tag, absorbance 600 nm (AID 1175); settings: DCIP absorbance 600 nm, higher = more signal, called active from +8 up or from −8 down;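 note: recombinant parasite enzyme with a five histidine tag at its C terminus; test concentration not given here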
Chain of Dihydroorotate dehydrogenase (quinone), mitochondrial (Plasmodium falciparum (isolate 3D7)) (Q08210 whole entry, looked up): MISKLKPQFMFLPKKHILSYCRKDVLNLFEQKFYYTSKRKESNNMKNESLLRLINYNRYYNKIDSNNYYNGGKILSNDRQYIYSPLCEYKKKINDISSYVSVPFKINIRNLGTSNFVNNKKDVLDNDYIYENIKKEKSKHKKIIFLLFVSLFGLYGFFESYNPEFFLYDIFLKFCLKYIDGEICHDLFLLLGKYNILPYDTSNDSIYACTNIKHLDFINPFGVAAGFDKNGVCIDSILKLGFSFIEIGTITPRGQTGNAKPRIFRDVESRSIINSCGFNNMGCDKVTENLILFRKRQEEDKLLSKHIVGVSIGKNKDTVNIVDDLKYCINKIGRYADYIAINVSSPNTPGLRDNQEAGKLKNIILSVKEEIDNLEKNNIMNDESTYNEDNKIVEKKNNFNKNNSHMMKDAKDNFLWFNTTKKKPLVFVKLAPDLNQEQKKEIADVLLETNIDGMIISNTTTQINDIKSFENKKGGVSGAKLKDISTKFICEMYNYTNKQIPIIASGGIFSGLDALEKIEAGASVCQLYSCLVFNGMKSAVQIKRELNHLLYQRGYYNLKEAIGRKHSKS

[15] = P. aeruginosa biofilm formation inhibitors, primary screen, strain PAO1, LB-PBS medium, absorbance 600 nm (AID 1176); note: test concentration not given here; settings: P. aeruginosa PAO1 growth/biofilm, A600, 12 h; higher = more signal
[16] = S. cerevisiae RM11-1a growth modifiers, primary screen, strain RM11-1a, OD600, basal, 24 h (AID 1177); settings: OD600, 24 h, higher = more signal, called active from +8 up or from −8 down;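 note: cultures grown under basal conditions with no added stressor; test concentration not given here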
[17] = E. coli acrAB mutant growth effects, primary screen, E. coli filamentation inducers, strain DRC39, OD650, 24 h (AID 1178); settings: higher = more signal, called active from +8 up or from −8 down;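 note: growth measured as culture turbidity by optical density at 650 nm; test concentration not given here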
[18] = E. coli acrAB mutant growth effects, primary screen, E. coli filamentation inducers, strain DRC39, OD650, 48 h (AID 1179);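 note: screen aims at cell division blockers that make cells filament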; settings: E. coli DRC39 delta-acrAB growth, higher = more signal, called active from +8 up or from −8 down
[19] = RPMI8226 myeloma cell viability, profiling panel, resazurin fluorescence, basal, 24 h, PK04 Diversity Set (AID 1180); settings: higher = more signal;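 note: RPMI8826 multiple myeloma cell line at 5000 cells per well; test concentration not given here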
[20] = target: E3 ubiquitin-protein ligase XIAP (Homo sapiens) (UniProt P98170); assay: XIAP binders, primary screen, biophysical, small-molecule microarray, fluorescence 635 nm (AID 1181); settings: small-molecule microarray binding, higher = more signal;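 note: score merges 667 nm emission and signal to noise over triplicate slides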
Chain of E3 ubiquitin-protein ligase XIAP (Homo sapiens) (P98170 whole entry, looked up): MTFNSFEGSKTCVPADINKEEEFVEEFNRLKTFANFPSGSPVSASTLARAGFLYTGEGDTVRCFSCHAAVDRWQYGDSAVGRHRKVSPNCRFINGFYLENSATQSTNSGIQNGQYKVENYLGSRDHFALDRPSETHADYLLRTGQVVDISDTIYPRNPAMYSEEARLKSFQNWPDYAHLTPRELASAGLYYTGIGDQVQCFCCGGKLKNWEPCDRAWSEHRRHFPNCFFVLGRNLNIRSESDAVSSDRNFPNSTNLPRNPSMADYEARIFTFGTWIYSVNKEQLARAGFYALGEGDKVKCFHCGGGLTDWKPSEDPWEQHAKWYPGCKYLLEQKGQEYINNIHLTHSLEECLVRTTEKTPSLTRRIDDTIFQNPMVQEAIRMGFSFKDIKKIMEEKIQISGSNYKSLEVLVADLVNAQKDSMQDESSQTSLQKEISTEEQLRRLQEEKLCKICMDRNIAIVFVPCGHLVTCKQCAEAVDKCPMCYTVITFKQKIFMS

Row | SMILES | z-score [1] | z-score [2] | z-score [3] | z-score [4] | z-score [5] | z-score [6] | z-score [7] | z-score [8] | z-score [9] | z-score [10] | z-score [11] | z-score [12] | z-score [13] | composite z-score [14] | z-score [15] | z-score [16] | z-score [17] | z-score [18] | z-score [19] | composite z-score [20]
1 | CC(C)CON=C1C[C@@H](O)[C@@H](O)[C@@H]2[C@@H]3C(=O)N(c4ccc(F)cc4F)C(=O)[C@@H]3CC[C@H]12 | 0.0042 | -0.934 | -0.222 | 0.597 | -0.567 | 0.861 | -0.131 (inactive) | 0.541 | -1 | 0.495 (inactive) | 0.806 | -0.406 (inactive) | 0.686 (inactive) | -0.223 (inactive) | 0.246 (inactive) | -0.554 (inactive) | 0.404 (inactive) | -0.382 (inactive) | 0.17 | -0.138
2 | COc1ccc(C#C[C@@H]2C=C[C@H](OC(C)=O)[C@@H](COC(C)=O)O2)cc1 | -0.142 | 0.49 | 0.419 | -3.54 | -2.65 | -1.52 | -0.197 (inactive) | -0.437 | -2.68 | -0.0296 (inactive) | 0.0002 | -1.59 (inactive) | -2.77 (inactive) | -0.531 (inactive) | 0.0372 (inactive) | -0.939 (inactive) | 0.746 (inactive) | 0.348 (inactive) | -1.49 | -0.0801
3 | CC(C)CON=C1C[C@@H](O)[C@@H](O)[C@@H]2[C@@H]3C(=O)N(Cc4ccc5c(c4)OCO5)C(=O)[C@@H]3CC[C@H]12 | -0.223 | -0.503 | -0.479 | 0.119 | -1.15 | 0.174 | -0.589 (inactive) | 0.704 | -0.146 | 0.56 (inactive) | 0.259 | 0.151 (inactive) | -0.146 (inactive) | 0.834 (inactive) | -0.626 (inactive) | 0.812 (inactive) | 0.0036 (inactive) | -0.0961 (inactive) | -0.0651 | -0.184
4 | COC(=O)CC=C[C@@H](C)[C@@H](C=NOC[C@H]1O[C@H](c2ccccc2)C=C[C@@H]1Oc1ccc(OC)cc1)OC | 0.0124 | -0.701 | -0.56 | -0.831 | -0.209 | -1.05 | -0.506 (inactive) | 0.16 | -0.327 | 1.06 (inactive) | 0.167 | 0.805 (inactive) | 0.0784 (inactive) | 0.388 (inactive) | 0.335 (inactive) | 0.065 (inactive) | 0.0177 (inactive) | -0.0331 (inactive) | 0.264 | 0.127
5 | C[C@@H]1NC(=O)[C@@H](C)COC(=O)[C@H](C)NC(=O)[C@@H](C)COC1=O | -0.838 | 1.19 | 0.1 | -0.426 | -0.604 | 0.503 | 0.42 (inactive) | 0.0799 | 0.307 | 0.228 (inactive) | 0.0907 | -2.62 (inactive) | -0.325 (inactive) | -3.05 (inactive) | 0.365 (inactive) | -1.09 (inactive) | -0.0144 (inactive) | -1.87 (inactive) | 0.18 | 0.0714
6 | COc1cccc([C@H]2Oc3ccc(OC)cc3C(=NOC[C@@H](O)COCc3ccco3)[C@@H]2O)c1 | 0.451 | 0.558 | 0.819 | 0.667 | 0.414 | -0.959 | 0.461 (inactive) | 0.431 | -0.751 | -1.55 (inactive) | -0.949 | -1.38 (inactive) | -1.19 (inactive) | -1.58 (inactive) | -0.254 (inactive) | -2.29 (inactive) | 0.0207 (inactive) | -0.947 (inactive) | -0.825 | 0.0785
7 | COc1ccc(O[C@H]2C=C[C@@H](c3ccccc3)O[C@@H]2CON=C(C)C)cc1 | 0.124 | -0.556 | -0.462 | -1.53 | -0.372 | -1.18 | 0.148 (inactive) | 0.472 | -0.867 | 0.0001 (inactive) | 0.163 | -0.964 (inactive) | -0.253 (inactive) | 0.271 (inactive) | 0.936 (inactive) | 0.267 (inactive) | 0.366 (inactive) | -1.8 (inactive) | 0.224 | 0.511
8 | O=C1C[C@@H](O)[C@@H](O)[C@@H]2[C@@H]3C(=O)N(Cc4ccccc4)C(=O)[C@@H]3CC[C@@H]12 | 0.249 | -0.118 | 0.208 | 0.0158 | -0.499 | -0.229 | 0.377 (inactive) | 0.139 | 0.431 | 1.11 (inactive) | 0.568 | 0.178 (inactive) | 0.144 (inactive) | 0.378 (inactive) | -0.425 (inactive) | 0.0564 (inactive) | -0.7 (inactive) | -0.564 (inactive) | 0.112 | 0.126
9 | COC(=O)C=CCCc1coc(C=CCNC(=O)OC)n1 | -0.538 | 0.868 | -0.586 | 0.585 | -2.19 | 0.0672 | -0.944 (inactive) | 0.073 | 0.681 | -1.18 (inactive) | -0.658 | -1.07 (inactive) | 0.0455 (inactive) | 0.979 (inactive) | -0.27 (inactive) | 0.237 (inactive) | -1 (inactive) | -0.542 (inactive) | -0.102 | 0.249
